Residual activity data for three compounds are collected here from ChEMBL document CHEMBL2218924, “A broad activity screen in support of a chemogenomic map for kinase signalling research and drug discovery” (Biochem J, 2013).

SMILES strings stand for the structures.

The target of experiment [1] is T1, Serine/threonine-protein kinase 17A (Homo sapiens) (UniProt Q9UEE5).
T1 sequence (whole entry): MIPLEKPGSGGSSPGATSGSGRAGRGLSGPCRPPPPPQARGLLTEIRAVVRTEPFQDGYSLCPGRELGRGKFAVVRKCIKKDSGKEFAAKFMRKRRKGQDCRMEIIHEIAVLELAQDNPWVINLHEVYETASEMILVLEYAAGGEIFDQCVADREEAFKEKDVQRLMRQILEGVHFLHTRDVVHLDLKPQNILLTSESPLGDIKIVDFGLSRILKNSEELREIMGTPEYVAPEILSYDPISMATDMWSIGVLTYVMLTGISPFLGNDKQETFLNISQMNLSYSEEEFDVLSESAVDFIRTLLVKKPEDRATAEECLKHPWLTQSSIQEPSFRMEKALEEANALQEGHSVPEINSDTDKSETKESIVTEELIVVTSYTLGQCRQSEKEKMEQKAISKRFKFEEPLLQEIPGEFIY
The settings on record: at 10 µM.

The target of experiment [2] is T2, Dual specificity tyrosine-phosphorylation-regulated kinase 2 (Homo sapiens) (UniProt Q92630).
T2 sequence (whole entry): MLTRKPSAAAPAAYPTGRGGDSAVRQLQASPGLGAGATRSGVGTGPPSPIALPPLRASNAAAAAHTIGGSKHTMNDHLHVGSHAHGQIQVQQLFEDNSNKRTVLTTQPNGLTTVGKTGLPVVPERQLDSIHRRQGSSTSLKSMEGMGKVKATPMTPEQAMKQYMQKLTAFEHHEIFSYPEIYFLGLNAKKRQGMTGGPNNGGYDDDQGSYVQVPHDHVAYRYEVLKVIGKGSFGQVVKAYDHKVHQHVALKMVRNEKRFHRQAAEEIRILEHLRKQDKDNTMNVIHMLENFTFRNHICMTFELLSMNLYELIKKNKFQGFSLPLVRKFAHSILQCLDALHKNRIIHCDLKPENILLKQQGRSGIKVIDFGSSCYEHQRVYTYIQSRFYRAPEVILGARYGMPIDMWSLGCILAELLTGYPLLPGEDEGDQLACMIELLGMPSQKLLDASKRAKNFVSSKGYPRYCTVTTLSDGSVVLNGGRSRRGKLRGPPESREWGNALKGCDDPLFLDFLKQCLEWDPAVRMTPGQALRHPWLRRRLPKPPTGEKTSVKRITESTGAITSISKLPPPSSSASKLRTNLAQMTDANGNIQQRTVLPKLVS
The settings on record: at 1 µM.

Experiment [3] has as its target T2, Dual specificity tyrosine-phosphorylation-regulated kinase 2 (Homo sapiens). The settings on record: at 10 µM.
Experiment [4] has as its target T3, Ephrin type-A receptor 1 (Homo sapiens) (UniProt P21709).
T3 sequence (whole entry): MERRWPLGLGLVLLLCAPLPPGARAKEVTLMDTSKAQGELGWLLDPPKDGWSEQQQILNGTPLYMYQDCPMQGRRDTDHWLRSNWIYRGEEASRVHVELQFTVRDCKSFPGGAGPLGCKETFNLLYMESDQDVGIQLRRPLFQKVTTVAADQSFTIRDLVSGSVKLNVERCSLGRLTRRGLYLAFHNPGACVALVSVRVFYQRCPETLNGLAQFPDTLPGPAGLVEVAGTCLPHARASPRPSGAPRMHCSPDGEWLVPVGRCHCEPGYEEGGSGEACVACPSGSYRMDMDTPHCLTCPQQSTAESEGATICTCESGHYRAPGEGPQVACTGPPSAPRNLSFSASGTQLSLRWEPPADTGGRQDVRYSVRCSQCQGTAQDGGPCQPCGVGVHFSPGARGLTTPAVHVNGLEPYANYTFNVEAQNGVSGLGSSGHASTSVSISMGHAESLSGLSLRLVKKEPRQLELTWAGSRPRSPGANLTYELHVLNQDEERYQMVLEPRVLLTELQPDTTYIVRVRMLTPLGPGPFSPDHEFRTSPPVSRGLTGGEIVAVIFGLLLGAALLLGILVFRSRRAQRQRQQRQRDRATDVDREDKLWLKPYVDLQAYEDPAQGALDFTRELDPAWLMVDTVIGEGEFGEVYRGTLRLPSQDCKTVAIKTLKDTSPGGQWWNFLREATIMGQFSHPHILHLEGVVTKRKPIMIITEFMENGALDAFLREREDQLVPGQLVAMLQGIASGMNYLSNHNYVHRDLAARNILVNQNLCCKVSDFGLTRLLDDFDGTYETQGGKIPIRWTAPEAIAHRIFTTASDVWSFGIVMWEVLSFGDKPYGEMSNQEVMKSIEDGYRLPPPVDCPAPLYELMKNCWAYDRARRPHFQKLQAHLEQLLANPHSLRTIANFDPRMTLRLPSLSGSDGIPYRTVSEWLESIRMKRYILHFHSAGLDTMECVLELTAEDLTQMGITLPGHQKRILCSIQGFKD
The settings on record: at 1 µM.

For experiment [5], the target named is T3, Ephrin type-A receptor 1 (Homo sapiens). The settings on record: at 10 µM.
Experiment [6] has as its target Ephrin type-A receptor 2 (Homo sapiens) (UniProt P29317). The settings on record: at 1 µM.
For experiment [7] the target is unchanged. To be noted: at 10 µM.
In experiment [8] the target is T4, Ephrin type-A receptor 3 (Homo sapiens) (UniProt P29320).
T4 sequence (whole entry): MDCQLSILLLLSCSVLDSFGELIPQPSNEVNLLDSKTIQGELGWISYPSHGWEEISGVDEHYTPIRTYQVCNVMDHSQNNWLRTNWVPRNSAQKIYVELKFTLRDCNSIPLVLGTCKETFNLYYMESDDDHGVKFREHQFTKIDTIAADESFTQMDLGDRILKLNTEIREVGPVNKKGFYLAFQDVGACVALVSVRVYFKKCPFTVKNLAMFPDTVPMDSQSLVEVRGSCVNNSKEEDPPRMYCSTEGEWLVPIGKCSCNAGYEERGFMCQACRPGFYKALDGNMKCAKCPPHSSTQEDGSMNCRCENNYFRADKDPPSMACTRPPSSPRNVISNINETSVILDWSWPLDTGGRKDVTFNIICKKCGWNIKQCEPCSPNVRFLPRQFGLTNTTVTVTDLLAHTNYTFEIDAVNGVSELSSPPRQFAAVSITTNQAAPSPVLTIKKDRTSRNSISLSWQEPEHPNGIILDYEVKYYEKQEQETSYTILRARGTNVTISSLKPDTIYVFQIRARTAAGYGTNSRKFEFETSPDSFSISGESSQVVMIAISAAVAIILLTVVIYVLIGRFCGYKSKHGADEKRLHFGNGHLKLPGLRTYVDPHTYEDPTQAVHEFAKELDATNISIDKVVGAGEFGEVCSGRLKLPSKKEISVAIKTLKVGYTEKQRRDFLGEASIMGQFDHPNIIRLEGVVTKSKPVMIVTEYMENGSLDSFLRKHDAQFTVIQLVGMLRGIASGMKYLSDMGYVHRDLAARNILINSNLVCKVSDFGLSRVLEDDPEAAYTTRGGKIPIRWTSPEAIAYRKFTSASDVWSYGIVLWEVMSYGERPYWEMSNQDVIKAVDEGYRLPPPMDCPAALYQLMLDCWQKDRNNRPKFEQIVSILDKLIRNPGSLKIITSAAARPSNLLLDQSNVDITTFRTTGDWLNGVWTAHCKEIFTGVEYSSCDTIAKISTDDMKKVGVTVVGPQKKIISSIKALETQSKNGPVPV
To be noted: at 1 µM.

Experiment [9] addresses T4, Ephrin type-A receptor 3 (Homo sapiens). The settings on record: at 10 µM.
For experiment [10], the target named is Ephrin type-A receptor 4 (Homo sapiens) (UniProt P54764). To be noted: at 1 µM.
For experiment [11] the target is unchanged. To be noted: at 10 µM.
Experiment [12] concerns the target Ephrin type-A receptor 5 (Homo sapiens) (UniProt P54756). The settings on record: at 1 µM.
Experiment [13] shares this target. To be noted: at 10 µM.
For experiment [14], the target named is Ephrin type-A receptor 7 (Homo sapiens) (UniProt Q15375). The settings on record: at 1 µM.
The target is the same in experiment [15]. The settings on record: at 10 µM.
The target in experiment [16] is T5, Ephrin type-A receptor 8 (Homo sapiens) (UniProt P29322).
T5 sequence (whole entry): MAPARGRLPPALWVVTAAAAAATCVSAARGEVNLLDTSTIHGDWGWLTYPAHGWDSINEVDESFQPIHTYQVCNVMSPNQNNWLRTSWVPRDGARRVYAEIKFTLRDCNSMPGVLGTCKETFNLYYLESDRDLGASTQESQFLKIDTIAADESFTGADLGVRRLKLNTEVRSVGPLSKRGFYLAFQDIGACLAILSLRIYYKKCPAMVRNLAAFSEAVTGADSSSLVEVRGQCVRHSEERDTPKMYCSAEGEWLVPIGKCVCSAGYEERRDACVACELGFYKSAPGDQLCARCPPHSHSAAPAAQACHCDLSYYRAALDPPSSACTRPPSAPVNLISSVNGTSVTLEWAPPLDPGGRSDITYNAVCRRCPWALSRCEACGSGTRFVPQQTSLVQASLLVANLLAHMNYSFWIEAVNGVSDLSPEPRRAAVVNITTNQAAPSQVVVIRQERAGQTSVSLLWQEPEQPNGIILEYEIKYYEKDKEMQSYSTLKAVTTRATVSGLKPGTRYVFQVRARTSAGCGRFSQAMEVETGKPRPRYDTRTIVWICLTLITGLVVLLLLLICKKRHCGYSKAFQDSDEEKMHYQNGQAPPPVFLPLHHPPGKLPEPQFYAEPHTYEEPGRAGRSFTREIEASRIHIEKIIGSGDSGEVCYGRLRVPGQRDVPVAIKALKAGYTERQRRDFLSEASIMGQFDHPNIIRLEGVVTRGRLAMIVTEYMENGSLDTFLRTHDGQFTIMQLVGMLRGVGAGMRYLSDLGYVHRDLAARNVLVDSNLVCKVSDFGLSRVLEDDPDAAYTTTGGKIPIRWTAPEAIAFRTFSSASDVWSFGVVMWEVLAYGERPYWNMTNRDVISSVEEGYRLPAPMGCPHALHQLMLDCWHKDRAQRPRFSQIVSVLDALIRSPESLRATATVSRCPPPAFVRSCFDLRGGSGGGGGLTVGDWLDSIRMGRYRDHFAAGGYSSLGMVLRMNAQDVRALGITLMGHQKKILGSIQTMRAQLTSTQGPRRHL
The settings on record: at 1 µM.

Experiment [17] addresses T5, Ephrin type-A receptor 8 (Homo sapiens). The settings on record: at 10 µM.
The target in experiment [18] is T6, Ephrin type-B receptor 1 (Homo sapiens) (UniProt P54762).
T6 sequence (whole entry): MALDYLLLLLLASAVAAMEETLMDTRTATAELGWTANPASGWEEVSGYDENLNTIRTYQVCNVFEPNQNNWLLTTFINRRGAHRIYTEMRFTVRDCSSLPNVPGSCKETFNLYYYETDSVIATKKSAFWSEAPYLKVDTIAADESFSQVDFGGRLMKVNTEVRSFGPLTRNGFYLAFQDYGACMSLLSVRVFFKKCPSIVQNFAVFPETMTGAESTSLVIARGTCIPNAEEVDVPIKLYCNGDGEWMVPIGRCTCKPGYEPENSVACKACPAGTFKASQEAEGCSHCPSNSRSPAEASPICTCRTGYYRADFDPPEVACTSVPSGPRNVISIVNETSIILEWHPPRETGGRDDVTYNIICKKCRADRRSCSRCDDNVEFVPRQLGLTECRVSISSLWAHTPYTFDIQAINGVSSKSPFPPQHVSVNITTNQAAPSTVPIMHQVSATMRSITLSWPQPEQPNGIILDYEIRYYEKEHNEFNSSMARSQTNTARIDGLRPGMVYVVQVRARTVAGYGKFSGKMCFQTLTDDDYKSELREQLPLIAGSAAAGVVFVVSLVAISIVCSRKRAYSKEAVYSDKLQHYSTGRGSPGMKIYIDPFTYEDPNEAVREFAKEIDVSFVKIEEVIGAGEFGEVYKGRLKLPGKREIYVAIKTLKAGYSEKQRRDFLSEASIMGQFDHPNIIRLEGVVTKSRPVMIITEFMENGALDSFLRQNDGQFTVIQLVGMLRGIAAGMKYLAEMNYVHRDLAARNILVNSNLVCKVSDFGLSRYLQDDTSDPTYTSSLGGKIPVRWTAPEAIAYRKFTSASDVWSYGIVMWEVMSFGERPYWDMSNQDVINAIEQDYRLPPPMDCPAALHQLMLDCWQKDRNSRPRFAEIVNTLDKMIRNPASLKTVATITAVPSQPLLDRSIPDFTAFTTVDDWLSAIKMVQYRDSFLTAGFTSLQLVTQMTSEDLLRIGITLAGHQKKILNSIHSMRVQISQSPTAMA
The settings on record: at 1 µM.

Ephrin type-A receptor 5 (Homo sapiens), sequence (P54756 whole entry): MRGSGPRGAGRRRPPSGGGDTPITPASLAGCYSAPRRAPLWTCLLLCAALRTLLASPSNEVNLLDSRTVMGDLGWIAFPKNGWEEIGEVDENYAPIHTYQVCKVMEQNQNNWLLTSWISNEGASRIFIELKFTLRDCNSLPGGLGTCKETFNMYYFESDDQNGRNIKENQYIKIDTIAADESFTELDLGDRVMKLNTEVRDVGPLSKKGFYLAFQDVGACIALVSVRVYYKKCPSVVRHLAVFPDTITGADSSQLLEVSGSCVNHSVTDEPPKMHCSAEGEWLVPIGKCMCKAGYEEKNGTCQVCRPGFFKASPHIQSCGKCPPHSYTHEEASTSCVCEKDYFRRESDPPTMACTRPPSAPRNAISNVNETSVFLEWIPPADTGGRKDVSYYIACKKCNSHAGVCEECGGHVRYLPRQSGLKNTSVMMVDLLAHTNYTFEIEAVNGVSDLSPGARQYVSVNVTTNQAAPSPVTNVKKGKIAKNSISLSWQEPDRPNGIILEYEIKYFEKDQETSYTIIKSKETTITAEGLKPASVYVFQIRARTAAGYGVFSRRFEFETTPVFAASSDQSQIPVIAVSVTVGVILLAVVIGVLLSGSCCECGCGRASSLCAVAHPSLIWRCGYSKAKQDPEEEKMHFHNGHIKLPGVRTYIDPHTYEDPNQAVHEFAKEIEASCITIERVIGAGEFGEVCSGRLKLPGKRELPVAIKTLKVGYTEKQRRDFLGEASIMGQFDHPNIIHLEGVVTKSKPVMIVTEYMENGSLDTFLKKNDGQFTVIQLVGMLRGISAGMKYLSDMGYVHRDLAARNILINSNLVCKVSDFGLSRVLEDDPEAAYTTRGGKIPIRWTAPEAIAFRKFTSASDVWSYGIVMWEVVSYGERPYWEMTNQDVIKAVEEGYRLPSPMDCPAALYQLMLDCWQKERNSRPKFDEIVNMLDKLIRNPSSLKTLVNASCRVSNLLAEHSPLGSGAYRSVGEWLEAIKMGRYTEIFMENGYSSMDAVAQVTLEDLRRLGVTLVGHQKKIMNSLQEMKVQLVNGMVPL
Ephrin type-A receptor 4 (Homo sapiens), sequence (P54764 whole entry): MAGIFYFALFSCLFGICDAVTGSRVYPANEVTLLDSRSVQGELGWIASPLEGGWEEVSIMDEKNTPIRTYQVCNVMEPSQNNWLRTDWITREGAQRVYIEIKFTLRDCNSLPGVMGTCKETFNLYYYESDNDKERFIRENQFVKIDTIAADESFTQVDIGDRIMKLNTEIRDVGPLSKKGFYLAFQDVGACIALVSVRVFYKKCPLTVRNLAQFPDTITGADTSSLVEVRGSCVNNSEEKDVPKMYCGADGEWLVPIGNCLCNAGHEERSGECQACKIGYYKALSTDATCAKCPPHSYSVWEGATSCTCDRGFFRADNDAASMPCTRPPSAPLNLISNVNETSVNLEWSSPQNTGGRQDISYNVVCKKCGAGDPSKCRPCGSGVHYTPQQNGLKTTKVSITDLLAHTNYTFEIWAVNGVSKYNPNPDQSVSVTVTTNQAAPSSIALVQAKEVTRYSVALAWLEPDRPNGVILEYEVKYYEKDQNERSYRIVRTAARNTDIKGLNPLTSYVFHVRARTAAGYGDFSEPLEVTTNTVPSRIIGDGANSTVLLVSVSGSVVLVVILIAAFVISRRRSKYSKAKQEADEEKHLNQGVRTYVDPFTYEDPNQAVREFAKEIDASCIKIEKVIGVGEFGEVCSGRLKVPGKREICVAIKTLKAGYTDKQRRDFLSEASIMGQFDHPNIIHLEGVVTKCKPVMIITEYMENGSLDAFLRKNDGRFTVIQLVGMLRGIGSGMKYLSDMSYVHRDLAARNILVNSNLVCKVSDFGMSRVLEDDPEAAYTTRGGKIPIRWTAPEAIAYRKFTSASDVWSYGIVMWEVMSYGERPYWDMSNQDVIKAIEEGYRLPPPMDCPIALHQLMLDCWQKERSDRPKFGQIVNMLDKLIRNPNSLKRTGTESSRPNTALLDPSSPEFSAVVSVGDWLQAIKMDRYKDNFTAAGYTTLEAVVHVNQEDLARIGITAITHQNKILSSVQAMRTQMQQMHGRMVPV
Ephrin type-A receptor 2 (Homo sapiens), sequence (P29317 whole entry): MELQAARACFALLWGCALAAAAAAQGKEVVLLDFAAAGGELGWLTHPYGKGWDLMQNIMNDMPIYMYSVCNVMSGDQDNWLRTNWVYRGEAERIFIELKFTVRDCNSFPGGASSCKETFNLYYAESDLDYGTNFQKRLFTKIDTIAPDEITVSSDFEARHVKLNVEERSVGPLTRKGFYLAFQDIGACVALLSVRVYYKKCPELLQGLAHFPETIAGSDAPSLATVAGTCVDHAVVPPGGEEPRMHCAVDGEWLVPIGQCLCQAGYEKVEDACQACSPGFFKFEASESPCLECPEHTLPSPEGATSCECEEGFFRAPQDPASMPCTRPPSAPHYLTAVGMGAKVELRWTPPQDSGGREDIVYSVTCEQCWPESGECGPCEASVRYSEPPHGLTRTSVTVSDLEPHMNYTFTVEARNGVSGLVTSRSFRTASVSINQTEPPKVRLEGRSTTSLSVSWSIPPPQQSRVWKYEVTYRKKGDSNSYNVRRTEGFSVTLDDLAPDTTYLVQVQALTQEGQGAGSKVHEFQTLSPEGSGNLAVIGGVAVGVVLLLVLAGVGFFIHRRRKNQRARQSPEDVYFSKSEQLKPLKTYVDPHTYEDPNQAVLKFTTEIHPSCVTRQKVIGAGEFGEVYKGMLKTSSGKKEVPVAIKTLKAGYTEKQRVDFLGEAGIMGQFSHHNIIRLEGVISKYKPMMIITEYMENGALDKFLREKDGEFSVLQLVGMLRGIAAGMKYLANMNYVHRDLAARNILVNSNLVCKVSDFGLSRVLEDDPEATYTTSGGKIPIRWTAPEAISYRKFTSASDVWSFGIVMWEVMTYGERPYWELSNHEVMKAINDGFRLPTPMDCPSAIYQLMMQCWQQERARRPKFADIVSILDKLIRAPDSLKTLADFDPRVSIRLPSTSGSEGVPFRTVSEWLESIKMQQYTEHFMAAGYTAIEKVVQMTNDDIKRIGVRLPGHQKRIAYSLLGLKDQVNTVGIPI
Ephrin type-A receptor 7 (Homo sapiens), sequence (Q15375 28-998 limits assumed): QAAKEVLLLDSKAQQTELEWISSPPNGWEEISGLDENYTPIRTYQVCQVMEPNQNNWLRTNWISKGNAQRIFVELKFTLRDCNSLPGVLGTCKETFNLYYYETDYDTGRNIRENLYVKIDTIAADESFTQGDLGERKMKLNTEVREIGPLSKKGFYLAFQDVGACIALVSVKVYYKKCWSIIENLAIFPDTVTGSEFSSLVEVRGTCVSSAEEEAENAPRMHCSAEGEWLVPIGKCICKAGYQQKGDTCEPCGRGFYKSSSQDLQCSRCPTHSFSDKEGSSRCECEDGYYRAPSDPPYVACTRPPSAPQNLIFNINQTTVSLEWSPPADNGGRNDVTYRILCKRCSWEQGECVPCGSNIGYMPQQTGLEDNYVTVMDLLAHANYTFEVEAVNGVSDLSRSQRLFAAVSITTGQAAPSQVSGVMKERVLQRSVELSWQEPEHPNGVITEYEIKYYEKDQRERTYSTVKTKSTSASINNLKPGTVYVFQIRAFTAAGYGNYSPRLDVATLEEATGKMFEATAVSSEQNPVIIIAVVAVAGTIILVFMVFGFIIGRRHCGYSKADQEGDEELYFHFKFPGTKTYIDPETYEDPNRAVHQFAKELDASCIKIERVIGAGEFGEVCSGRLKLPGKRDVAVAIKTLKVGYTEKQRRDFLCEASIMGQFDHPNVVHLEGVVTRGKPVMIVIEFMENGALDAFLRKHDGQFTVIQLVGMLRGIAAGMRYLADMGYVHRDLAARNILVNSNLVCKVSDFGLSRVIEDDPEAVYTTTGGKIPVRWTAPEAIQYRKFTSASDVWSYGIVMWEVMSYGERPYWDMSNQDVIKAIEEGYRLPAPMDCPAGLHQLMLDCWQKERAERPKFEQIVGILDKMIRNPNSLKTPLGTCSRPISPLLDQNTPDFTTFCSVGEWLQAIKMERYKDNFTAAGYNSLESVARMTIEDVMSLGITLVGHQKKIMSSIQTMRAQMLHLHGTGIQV

The term residual activity denotes the signal under treatment as a percentage of the control signal. Consider `CC#CC(=O)Nc1cc2c(Nc3ccc(F)c(Cl)c3)ncnc2cn1`, for which the residual activity in experiment [1] is 105%; in [2], 102%; in experiment [3] it was 93%; in experiment [4], 102%; in experiment [5] it was 105%; in experiment [6], 100%. Further, the residual activity in experiment [7] worked out at 101%; in [8], 113%; in [9], 92%; in [10] it was 118%; in experiment [11], 91%; in experiment [12], 102%. For the same compound, the residual activity in [13] was determined as 97%; in experiment [14] it was 96%; in [15], 91%; in experiment [16], 104%; in [17] it was 93%; in [18], 96%.
As for `COc1cc2ncc(-c3ccccc3)nc2cc1OC`, the residual activity in experiment [2] turned out to be 93%; in [3], 99%; in experiment [4], 90%; in experiment [5], 94%; in experiment [7], 93%; in experiment [15], 94%.
Regarding `CC[n+]1c(/C=C/N(C)c2ccccc2)n(-c2ccccc2)c2ccc(-c3nc4ccccc4s3)cc21`, the residual activity is 68% in [1]; 99% in [2]; 103% in experiment [3]; 100% in experiment [4]; 100% in experiment [5]; 109% in experiment [6]. In addition, the residual activity in experiment [7] turned out to be 90%; in [8] it was 116%; in [9], 92%; in experiment [10], 106%; in experiment [11], 85%; in experiment [12] it was 120%. The residual activity was found to be 110% in [13]; 108% in experiment [14]; 96% in experiment [15]; 114% in experiment [16]; 103% in experiment [18].
